Assay results reported in PubChem BioAssay AID1159580 (chemical genetic matrix, 2015).
Several values for one entry are separate records, joined by “and”; a condition that tells them apart may be missing. Equal entries are not always repeated. Among all 5,500 compounds or so, about 2,000 (36%) were called active. Not shown: some 18% with an inconclusive outcome. No stated cut-off is given here; in the data, active means normalized growth mostly below about 0.91 (no sharp cut-off); inconclusive means no clear call, values can overlap the other calls; inactive means mostly above about 0.92. The list shows a part of the results.

Experiment: chemical genetic growth profiling, strain panel (AID 1159580);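 further: tested at 20 µM; growth read once vehicle control cultures reached saturation at 30 °C; 1 = growth at the plate median or of vehicle wells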
Settings: S. cerevisiae deletion strains, growth OD

Measured: normalized growth

COc1cc2c(cc1OC)[C@@H]1C(=O)c3ccc4oc(C(C)C)cc4c3O[C@@H]1CO2
inactive: locus YAL021C, strain ccr4, stronger effect = lower value 0.983 | locus YAL026C, strain drs2, stronger effect = lower value 0.995 | locus YAL030W, strain snc1, stronger effect = lower value 1 | locus YBL061C, strain skt5, stronger effect = lower value 0.995 | locus YBR009C, strain hhf1, stronger effect = lower value 0.992 | locus YBR021W, strain FUR4, stronger effect = lower value 1.01 | locus YBR023C, strain chs3, stronger effect = lower value 0.996 | locus YBR171W, strain sec66, stronger effect = lower value 0.999 | locus YBR229C, strain ROT2, stronger effect = lower value 1.01 | locus YBR231C, strain swc5, stronger effect = lower value 0.992 | locus YBR279W, strain paf1, stronger effect = lower value 0.996 | locus YCL011C, strain gbp2, stronger effect = lower value 0.97 | locus YCL016C, strain dcc1, stronger effect = lower value 0.993 | locus YCL029C, strain bik1, stronger effect = lower value 1.07 | locus YCL061C, strain MRC1, stronger effect = lower value 0.981 | locus YCL069W, strain vba3, stronger effect = lower value 1 | locus YCR088W, strain abp1, stronger effect = lower value 0.993 | locus YDL005C, strain med2, stronger effect = lower value 0.981 | locus YDL035C, strain GPR1, stronger effect = lower value 1.02 | locus YDL040C, strain nat1, stronger effect = lower value 0.989 | locus YDL074C, strain BRE1, stronger effect = lower value 1.04 | locus YDL101C, strain DUN1, stronger effect = lower value 1.01 | locus YDL185W, strain tfp1, stronger effect = lower value 1.01 | locus YDL192W, strain arf1, stronger effect = lower value 1.04 | locus YDR001C, strain nth1, stronger effect = lower value 0.979 | locus YDR069C, strain doa4, stronger effect = lower value 1.08 | locus YDR101C, strain arx1, stronger effect = lower value 1.02 | locus YDR137W, strain rgp1, stronger effect = lower value 0.992 | locus YDR150W, strain NUM1, stronger effect = lower value 1.02 | locus YDR159W, strain sac3, stronger effect = lower value 0.985 | locus YDR162C, strain NBP2, stronger effect = lower value 1.04 | locus YDR195W, strain ref2 0.982 | locus YDR297W, strain sur2, stronger effect = lower value 1.02 | locus YDR318W, strain mcm21, stronger effect = lower value 1.04 | locus YDR334W, strain swr1, stronger effect = lower value 0.977 | locus YDR335W, strain msn5, stronger effect = lower value 0.986 | locus YDR388W, stronger effect = lower value 1.02 | locus YDR392W, strain spt3, stronger effect = lower value 0.996 | locus YDR502C, strain sam2, stronger effect = lower value 1.03 | locus YEL003W, strain gim4, stronger effect = lower value 1.01 | locus YEL037C, strain rad23, stronger effect = lower value 0.995 | locus YEL061C, strain CIN8 (second series), stronger effect = lower value 0.984 | locus YER015W, strain faa2, stronger effect = lower value 0.99 | locus YER016W, strain bim1, stronger effect = lower value 0.971 | locus YER110C, stronger effect = lower value 1 | locus YER111C, strain swi4, stronger effect = lower value 0.977 | locus YER155C, strain BEM2 (second series), stronger effect = lower value 0.973 | locus YER155C, strain BEM2, stronger effect = lower value 1.02 | locus YER167W, strain BCK2, stronger effect = lower value 1.02 | locus YFR010W, strain ubp6, stronger effect = lower value 0.998 | locus YGL078C, strain dbp3, stronger effect = lower value 1.03 | locus YGL086W, strain mad1, stronger effect = lower value 1.02 | locus YGL167C, strain pmr1, stronger effect = lower value 0.982 | locus YGL173C, strain kem1, stronger effect = lower value 0.975 | locus YGL227W, strain vid30, stronger effect = lower value 0.982 | locus YGL240W, strain doc1, stronger effect = lower value 0.991 | locus YGL248W, strain PDE1, stronger effect = lower value 1.01 | locus YGL253W, strain hxk2, stronger effect = lower value 0.991 | locus YGR078C, strain PAC10, stronger effect = lower value 1.02 | locus YGR135W, strain pre9, stronger effect = lower value 1.08 | locus YGR252W, strain gcn5, stronger effect = lower value 1.01 | locus YHR013C, strain ard1, stronger effect = lower value 0.973 | locus YHR027C, strain rpn1, stronger effect = lower value 1 | locus YHR030C, strain SLT2, stronger effect = lower value 0.999 | locus YHR079C, strain IRE1 (second series), stronger effect = lower value 1 | locus YHR079C, strain IRE1, stronger effect = lower value 0.985 | locus YHR094C, strain hxt1, stronger effect = lower value 1.02 | locus YHR129C, strain ARP1, stronger effect = lower value 1.02 | locus YHR142W, strain chs7, stronger effect = lower value 1.01 | locus YHR200W, strain rpn10, stronger effect = lower value 1.03 | locus YIL066C, strain RNR3, stronger effect = lower value 1.02 | locus YIL073C, strain SPO22, stronger effect = lower value 1.06 | locus YIL125W, strain kgd1, stronger effect = lower value 1 | locus YIR030C, strain dcg1, stronger effect = lower value 1.05 | locus YJL092W, strain hpr5, stronger effect = lower value 0.968 | locus YJL095W, strain BCK1 (second series), stronger effect = lower value 1.01 | locus YJL095W, strain BCK1, stronger effect = lower value 1.04 and 0.981 | locus YJL115W, strain asf1, stronger effect = lower value 0.957 | locus YJL129C, strain trk1, stronger effect = lower value 0.974 | locus YJL134W, strain LCB3, stronger effect = lower value 1.01 | locus YJL154C, strain vps35, stronger effect = lower value 0.984 | locus YJL164C, strain tpk1, stronger effect = lower value 1.03 | locus YJL166W, strain qcr8, stronger effect = lower value 0.975 | locus YJL168C, strain set2, stronger effect = lower value 1.01 | locus YJL187C, strain SWE1 (second series), stronger effect = lower value 1.02 | locus YJR043C, strain POL32, stronger effect = lower value 1.02 | locus YJR066W, strain TOR1, stronger effect = lower value 0.907 | locus YKL009W, strain mrt4, stronger effect = lower value 0.918 | locus YKL068W, stronger effect = lower value 0.996 | locus YKL085W, strain MDH1 (second series), stronger effect = lower value 0.989 | locus YKL085W, strain MDH1, stronger effect = lower value 0.989 | locus YKL160W, strain elf1, stronger effect = lower value 0.99 | locus YKL190W, strain CNB1, stronger effect = lower value 1.02 | locus YKR001C, strain vps1, stronger effect = lower value 1.02 | locus YKR026C, strain gcn3, stronger effect = lower value 1 | locus YKR091W, strain srl3, stronger effect = lower value 0.984 | locus YLL001W, strain dnm1, stronger effect = lower value 0.972 | locus YLL026W, stronger effect = lower value 0.976 | locus YLL041C, strain sdh2, stronger effect = lower value 1.02 | locus YLR027C, strain aat2, stronger effect = lower value 0.999 | locus YLR039C, strain RIC1, stronger effect = lower value 1.1 | locus YLR058C, strain SHM2, stronger effect = lower value 1.01 | locus YLR102C, strain apc9, stronger effect = lower value 1.02 | locus YLR113W, strain HOG1, stronger effect = lower value 1.05 | locus YLR221C, strain rsa3, stronger effect = lower value 0.959 | locus YLR258W, strain gsy2, stronger effect = lower value 0.992 | locus YLR262C, strain YPT6 (second series), stronger effect = lower value 1.02 | locus YLR262C, strain YPT6, stronger effect = lower value 1.06 | locus YLR268W, strain sec22, stronger effect = lower value 1.02 | locus YLR320W, strain mms22, stronger effect = lower value 0.986 | locus YLR330W, strain CHS5, stronger effect = lower value 1.02 | locus YLR342W, strain FKS1 (second series), stronger effect = lower value 1.03 | locus YLR342W, strain FKS1, stronger effect = lower value 0.982 | locus YLR357W, strain rsc2, stronger effect = lower value 0.986 | locus YLR370C, strain arc18, stronger effect = lower value 0.981 | locus YLR371W, strain rom2, stronger effect = lower value 1.06 | locus YLR384C, strain iki3, stronger effect = lower value 0.993 | locus YLR418C, strain cdc73, stronger effect = lower value 1.01 | locus YML016C, strain PPZ1, stronger effect = lower value 1.02 | locus YML032C, strain rad52, stronger effect = lower value 1.01 | locus YML120C, strain ndi1, stronger effect = lower value 0.99 | locus YML124C, strain tub3, stronger effect = lower value 1.03 | locus YMR058W, strain fet3, stronger effect = lower value 0.968 | locus YMR078C, strain ctf18, stronger effect = lower value 1.02 | locus YMR125W, strain sto1, stronger effect = lower value 0.976 | locus YMR129W, stronger effect = lower value 0.985 | locus YMR205C, strain PFK2, stronger effect = lower value 0.987 | locus YMR223W, strain ubp8, stronger effect = lower value 1.01 | locus YMR231W, strain pep5, stronger effect = lower value 0.985 | locus YMR307W, strain GAS1, stronger effect = lower value 0.974 | locus YNL067W, strain RPL9B, stronger effect = lower value 1.02 | locus YNL071W, strain lat1, stronger effect = lower value 1.05 | locus YNL183C, strain NPR1, stronger effect = lower value 0.956 | locus YNL209W, strain ssb2, stronger effect = lower value 0.993 | locus YNL233W, strain BNI4, stronger effect = lower value 1.05 | locus YNL248C, strain rpa49, stronger effect = lower value 0.976 | locus YNL250W, strain rad50, stronger effect = lower value 1.02 | locus YNL271C, strain bni1, stronger effect = lower value 1.02 | locus YNL298W, strain CLA4, stronger effect = lower value 1.03 | locus YNL307C, strain MCK1, stronger effect = lower value 1.03 | locus YNL322C, strain KRE1 (second series), stronger effect = lower value 1 | locus YNL322C, strain KRE1, stronger effect = lower value 1.01 | locus YNR049C, strain mso1, stronger effect = lower value 0.982 | locus YNR052C, strain pop2, stronger effect = lower value 1.01 | locus YOL006C, strain TOP1, stronger effect = lower value 1.11 | locus YOL012C, strain htz1 0.869 | locus YOL147C, strain pex11, stronger effect = lower value 1.04 | locus YOR001W, strain rrp6, stronger effect = lower value 0.979 | locus YOR061W, strain CKA2, stronger effect = lower value 1.02 | locus YOR069W, strain VPS5, stronger effect = lower value 1.01 | locus YOR070C, strain gyp1, stronger effect = lower value 0.987 | locus YOR080W, strain dia2, stronger effect = lower value 0.965 | locus YOR083W, strain WHI5, stronger effect = lower value 0.987 | locus YOR106W, strain vam3, stronger effect = lower value 0.991 | locus YOR136W, strain idh2, stronger effect = lower value 1 | locus YOR144C, strain elg1, stronger effect = lower value 1.02 | locus YOR184W, strain ser1, stronger effect = lower value 1.05 | locus YOR231W, strain MKK1, stronger effect = lower value 0.975 | locus YOR265W, strain rbl2, stronger effect = lower value 1 | locus YOR270C, strain vph1, stronger effect = lower value 1.07 | locus YOR290C, strain snf2, stronger effect = lower value 0.978 | locus YOR316C, strain cot1, stronger effect = lower value 1 | locus YPL051W, strain arl3, stronger effect = lower value 0.985 | locus YPL078C, strain atp4, stronger effect = lower value 0.989 | locus YPL106C, strain sse1, stronger effect = lower value 1.03 | locus YPL240C, strain hsp82, stronger effect = lower value 1 | locus YPL256C, strain CLN2, stronger effect = lower value 0.988 | locus YPR119W, strain clb2, stronger effect = lower value 1.01 | locus YPR141C, strain kar3, stronger effect = lower value 1.06 | locus YPR163C, strain tif3, stronger effect = lower value 1.02 | locus YPR167C, strain met16, stronger effect = lower value 1.05 | strain wtn01, stronger effect = lower value 1.04
